The values below come from PubChem BioAssay (Tox21).

Inconclusive results are not listed. Values without a mark were called inactive. Unless noted, calls come from the whole dose curve; as a rule, active = well fitted curve in the direction sought with a large enough effect in the repeat runs; inconclusive = weak or mixed curves; inactive = no such curve, though single readings can be large; an effect the other way counts as inactive or inconclusive.
% is set by controls: 0 for no effect and ±100 for the full control effect.

The first experiment can be described thus: qHTS assay to identify small molecule antagonists of the TGF-beta/Smad signaling pathway - cell viability counter screen (AID 1346824). Note: nearly all actives have a fitted effect of over 50% in size. Conditions: SBE-bla HEK293T viability, CellTiter-Glo luminescence; series mostly up to 76.8 µM; viability change, negative = cytotoxic: at the top concentration. The method in brief: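 Cytotoxicity counter-screen run in the same wells as the beta-lactamase Smad reporter read: CellTiter-Glo luminescence after 30 min at room temperature. HEK 293T SBE-bla cells had 5 hr compound exposure at 37 C with TGF-beta1 (0.25 ng/mL stock).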
On the technique in general: qHTS replaces the single test concentration by a dilution series.
Turning to `O=NN(CCCl)C(=O)NCCCl`, the “viability change, negative = cytotoxic” value is -5.37% [at 35.3 µM].
Still for that read-out and setting: for `O=C(O)CCS` the value was 3.9%; for `CSSc1ccoc1C`, -3.22%; for `O=C1OC[C@H](Cc2cccc(O)c2)[C@H]1Cc1cccc(O)c1`, 2.82% [at 35.3 µM].
`CCCCCCCCCCCCCCCC(=O)OCC`: the “viability change, negative = cytotoxic” value was -5.14%.
In the case of `COC(=O)c1sccc1S(N)(=O)=O`, the “viability change, negative = cytotoxic” value is 18.6%.
The same measure, in the same setting: for `CCCCCCOC(=O)CCCCC` the value was -0.101%.
On to `O=c1[nH][nH]c(=O)c2cc([N+](=O)[O-])ccc12`, for which the “viability change, negative = cytotoxic” value is 4.38%.
Turning to `CNC1CCCN(c2c(F)cc3c(=O)c(C(=O)O)cn(C4CC4)c3c2OC)C1` (configuration not stated), the “viability change, negative = cytotoxic” value was 4.42% [at 35.3 µM].
`Nc1ccc(S(=O)(=O)NCc2ccccc2)cc1`: the “viability change, negative = cytotoxic” value is 1.16% [at 35.3 µM].
Regarding `CC(=O)N[C@@H](Cc1ccc(O)cc1)C(=O)O`, the “viability change, negative = cytotoxic” value is 6.4% [at 35.3 µM].
Consider `CC(C)(C)NCC(O)COc1cccc2c1C[C@H](O)[C@H](O)C2` (some centres not stated), for which the “viability change, negative = cytotoxic” value is 0.155% [at 35.3 µM].
In the case of `CCC(Cl)CC(Cl)C(Cl)C(Cl)C(Cl)C(C)Cl` (configuration not stated), the viability change, negative = cytotoxic is -12.4% [at 15.8 µM].
In the case of `CC(C)c1ccc(C#N)cc1`, the “viability change, negative = cytotoxic” value is 15%.
Same read-out and setting: for `Cc1cccc2sc(N)nc12` the value was 1.28%; for `CN=C(N)NC(=O)Nc1c(C)cccc1C`, 1.12% [at 35.3 µM]; for `CCCCCCCCCCCCCCN(C)C`, -8.55% [at 15.8 µM].
Consider `C=CC(=O)NC(C)C`, for which the “viability change, negative = cytotoxic” value was 2.79%.
In the case of `O=C1CC[C@@H](C(=O)O)N1`, the “viability change, negative = cytotoxic” value is -9.18% [at 35.3 µM].
The same measure, in the same setting: for `CCCCOCCOC(=O)c1cccnc1` the value was 0.416% [at 35.3 µM].
On to `COC(CC(C)CCCC(C)(C)O)OC` (configuration not stated), for which the “viability change, negative = cytotoxic” value was 8.23%.
Take `Cc1cccc(C)c1NC(=O)c1cc(S(N)(=O)=O)c(Cl)cc1O`: the “viability change, negative = cytotoxic” value was 3% [at 35.3 µM].

The next experiment can be described thus: qHTS assay to identify small molecule agonists of the TGF-beta/Smad signaling pathway - cell viability counter screen (AID 1346829). Note: top concentration of the series differs between compounds; nearly all actives have a fitted effect of over 45% in size. The note with it: SBE-bla HEK293T viability, CellTiter-Glo luminescence, 5 h; series mostly up to 76.8 µM; activity change, negative = cytotoxicity: at the top concentration. The method in brief:
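In parallel with the Smad reporter read, viability of HEK 293T cells stably carrying SBE-bla is quantified by ATP luminescence following 5 hr compound treatment.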
With `O=NN(CCCl)C(=O)NCCCl`, the “activity change, negative = cytotoxicity” value was 4.09% [at 35.3 µM].
For the molecule `O=C1OC[C@H](Cc2cccc(O)c2)[C@H]1Cc1cccc(O)c1`, the “activity change, negative = cytotoxicity” value was -2.9% [at 35.3 µM].
On to `Nc1ccn([C@H]2CS[C@@H](CO)O2)c(=O)n1`, for which the “activity change, negative = cytotoxicity” value is -5.83%.
In the case of `FC(F)(F)C(F)(F)C(F)(F)C(F)(F)CCI`, the “activity change, negative = cytotoxicity” value is 1.02% [at 35.3 µM].
On the same count and under the same terms, for `Nc1ccc(N=Nc2ccc(N)cc2)cc1` the value was 3.96% [at 35.3 µM].
For the molecule `CC1C(C)(C)C2=C(C(=O)CCC2)C1(C)C` (configuration not stated), the “activity change, negative = cytotoxicity” value is 10%.
For the molecule `COC(=O)c1sccc1S(N)(=O)=O`, the “activity change, negative = cytotoxicity” value was -2.9%.
For `CNC1CCCN(c2c(F)cc3c(=O)c(C(=O)O)cn(C4CC4)c3c2OC)C1` (configuration not stated), the “activity change, negative = cytotoxicity” value was 1.31% [at 35.3 µM].
Turning to `CC(=O)N[C@@H](Cc1ccc(O)cc1)C(=O)O`, the “activity change, negative = cytotoxicity” value is -6.19% [at 35.3 µM].
In the case of `CC(C)(C)NCC(O)COc1cccc2c1C[C@H](O)[C@H](O)C2` (some centres not stated), the “activity change, negative = cytotoxicity” value is 7.81% [at 35.3 µM].
With `CCC(Cl)CC(Cl)C(Cl)C(Cl)C(Cl)C(C)Cl` (configuration not stated), the activity change, negative = cytotoxicity is 0% [at 15.8 µM].
On the same count and under the same terms, for `CC(C)c1ccc(C#N)cc1` the value was 5.31%.
Still for that read-out and setting: for `CC1=CC[C@@]23C[C@@H]1C(C)(C)[C@@H]2CC[C@H]3C` the value was -0.915%.
On the same count and under the same terms, for `Cc1cccc2sc(N)nc12` the value was 0.0832%.
For the molecule `CN=C(N)NC(=O)Nc1c(C)cccc1C`, the “activity change, negative = cytotoxicity” value is 1.38% [at 35.3 µM].
`CCCCCCCCCCCCCCN(C)C`: the activity change, negative = cytotoxicity is 4.77% [at 15.8 µM].
As for `C=CC(=O)NC(C)C`, the “activity change, negative = cytotoxicity” value is 5.29%.
The same measure, in the same setting: for `O=C(O)c1cccc(C[C@@H]2COc3ccc(OCc4nc5cc(F)ccc5s4)cc3[C@@H]2O)c1` the value was -5.97%; for `O=C(O)CO`, 3.98%; for `Cc1ccc(N(CC2=NCCN2)c2cccc(O)c2)cc1`, 11.5% [at 35.3 µM].
`CC(C)C(=O)OCCOc1ccccc1`: the “activity change, negative = cytotoxicity” value is 12.7%.
Take `CCCCOCCOC(=O)c1cccnc1`: the “activity change, negative = cytotoxicity” value is -5.7% [at 35.3 µM].
Same read-out and setting: for `COC(=O)CC(C(C)=O)C(=O)OC` (configuration not stated) the value was -1.52%; for `CC(C)(O)c1coc(S(=O)(=O)NC(=O)Nc2c3c(cc4c2CCC4)CCC3)c1`, 7.25%; for `COC(CC(C)CCCC(C)(C)O)OC` (configuration not stated), 3.79%.
Same read-out and setting: for `C[C@H](CS)C(=O)N1CCC[C@H]1C(=O)O` the value was 6.93% [at 35.3 µM]; for `CC(=O)Oc1cccc(O)c1`, -5.32% [at 35.3 µM].
`CSCC[C@H](NC(=O)[C@H](Cc1c[nH]c2ccccc12)NC(=O)CCNC(=O)OC(C)(C)C)C(=O)N[C@@H](CC(=O)O)C(=O)N[C@@H](Cc1ccccc1)C(N)=O`: the “activity change, negative = cytotoxicity” value is -0.847% [at 35.3 µM].

The next experiment is described as follows: qHTS assay to identify small molecule agonists of the TGF-beta/Smad signaling pathway (AID 1346859; active = well fitted activation curve with a large enough effect in the signal ratio in the repeat runs, not every such curve was filed as active; the % refers to the signal ratio). Conditions: SBE-bla HEK293T, TGF-beta/Smad beta-lactamase reporter, 5 h; series mostly up to 76.8 µM; activation: at the top concentration. The method in brief: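 Beta-lactamase reporter activity downstream of Smad binding elements was measured in stably transfected HEK 293T cells; compounds were incubated for 5 hr, substrate for 2 hr at room temperature.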
Consider `O=NN(CCCl)C(=O)NCCCl`, for which the “activation” value is 3.85% [at 35.3 µM].
For the molecule `O=C(O)CCS`, the “activation” value was 2.73%.
Take `CSSc1ccoc1C`: the “activation” value was 4.9%.
Regarding `O=C1OC[C@H](Cc2cccc(O)c2)[C@H]1Cc1cccc(O)c1`, the “activation” value was -0.436% [at 35.3 µM].
The same measure, in the same setting: for `Nc1ccn([C@H]2CS[C@@H](CO)O2)c(=O)n1` the value was -0.503%; for `FC(F)(F)C(F)(F)C(F)(F)C(F)(F)CCI`, 1.89% [at 35.3 µM]; for `CCCCCCCCCCCCCCCC(=O)OCC`, -1.2%.
In the case of `Nc1ccc(N=Nc2ccc(N)cc2)cc1`, the “activation” value was -1.15% [at 35.3 µM].
`CC1C(C)(C)C2=C(C(=O)CCC2)C1(C)C` (configuration not stated): the “activation” value is -1.41%.
Consider `COC(=O)c1sccc1S(N)(=O)=O`, for which the “activation” value is 0.163%.
As to `CCCCCCOC(=O)CCCCC`, the “activation” value is -0.663%.
Take `O=c1[nH][nH]c(=O)c2cc([N+](=O)[O-])ccc12`: the “activation” value is -6.98%.
On to `CCC(=O)OCc1ccc(OC)cc1`, for which the “activation” value is 0.502%.
Regarding `CNC1CCCN(c2c(F)cc3c(=O)c(C(=O)O)cn(C4CC4)c3c2OC)C1` (configuration not stated), the “activation” value is 2.39% [at 35.3 µM].
`Nc1ccc(S(=O)(=O)NCc2ccccc2)cc1`: the “activation” value is -0.82% [at 35.3 µM].
Still for that read-out and setting: for `CC(=O)N[C@@H](Cc1ccc(O)cc1)C(=O)O` the value was -0.498% [at 35.3 µM]; for `CC(C)(C)NCC(O)COc1cccc2c1C[C@H](O)[C@H](O)C2` (some centres not stated), 2.49% [at 35.3 µM]; for `CC(C)c1ccc(C#N)cc1`, -2.47%.
Take `CC1=CC[C@@]23C[C@@H]1C(C)(C)[C@@H]2CC[C@H]3C`: the “activation” value was -0.619%.
For the molecule `Cc1cccc2sc(N)nc12`, the “activation” value was -0.165%.
On the same count and under the same terms, for `CCN(CC)CC(=O)Nc1c(C)cccc1C(=O)OC` the value was -1.68% [at 35.3 µM].
Same read-out and setting: for `CN=C(N)NC(=O)Nc1c(C)cccc1C` the value was -0.639% [at 35.3 µM]; for `CCCCCCCCCCCCCCN(C)C`, -0.505% [at 15.8 µM]; for `C=CC(=O)NC(C)C`, 0.131%.
`O=C(O)c1cccc(C[C@@H]2COc3ccc(OCc4nc5cc(F)ccc5s4)cc3[C@@H]2O)c1`: the “activation” value was -6.3%.
`O=C(O)CO`: the “activation” value was 0.649%.
Same read-out and setting: for `Cc1ccc(N(CC2=NCCN2)c2cccc(O)c2)cc1` the value was 0.397% [at 35.3 µM]; for `CC(C)C(=O)OCCOc1ccccc1`, -0.623%; for `O=C1CC[C@@H](C(=O)O)N1`, -2.13% [at 35.3 µM].
In the case of `CCCCOCCOC(=O)c1cccnc1`, the “activation” value was 0.932% [at 35.3 µM].
For the molecule `COC(=O)CC(C(C)=O)C(=O)OC` (configuration not stated), the “activation” value was -1.24%.
On to `CC(C)(O)c1coc(S(=O)(=O)NC(=O)Nc2c3c(cc4c2CCC4)CCC3)c1`, for which the “activation” value is -1.19%.
As to `COC(CC(C)CCCC(C)(C)O)OC` (configuration not stated), the “activation” value is 0.24%.
For `C[C@H](CS)C(=O)N1CCC[C@H]1C(=O)O`, the “activation” value is 0.144% [at 35.3 µM].
As to `CC(=O)Oc1cccc(O)c1`, the “activation” value was 3.1% [at 35.3 µM].
Regarding `CSCC[C@H](NC(=O)[C@H](Cc1c[nH]c2ccccc12)NC(=O)CCNC(=O)OC(C)(C)C)C(=O)N[C@@H](CC(=O)O)C(=O)N[C@@H](Cc1ccccc1)C(N)=O`, the “activation” value is -2.16% [at 35.3 µM].
On to `Cc1cccc(C)c1NC(=O)c1cc(S(N)(=O)=O)c(Cl)cc1O`, for which the “activation” value was 1.69% [at 35.3 µM].
